Inconclusive results are not listed. The source made the active and inactive calls. Unless noted, calls come from the whole dose curve; as a rule, active = well fitted curve in the direction sought with a large enough effect in the repeat runs; inconclusive = weak or mixed curves; inactive = no such curve, though single readings can be large; an effect the other way counts as inactive or inconclusive.
Legend:
[1] = qHTS assay to identify small molecule antagonists of the vitamin D receptor (VDR) signaling pathway - cell viability counter screen (AID 743225); note: % is set by controls: 0 for no effect and ±100 for the full control effect; nearly all actives have a fitted effect of over 50% in size
Summary of the method: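 VDR-UAS-bla HEK 293T cells were plated and incubated 4 h at 37C, then dosed with compound plus 3 nM (final) 1-alpha,25-dihydroxyvitamin D3 for 16 h. After the 2 h beta-lactamase read, viability in the same wells was read as CellTiter-Glo luminescence after 30 min at room temperature.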

[2] = qHTS assay to identify small molecule agonists of the NFkB signaling pathway (AID 1159509; active = well fitted curve in the direction sought with a large enough effect in the signal ratio in the repeat runs, not every such curve was filed as active; the % refers to the signal ratio; note: series mostly up to about 61 µM; % is set by controls: 0 for no effect and ±100 for the full control effect)
Summary of the method: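 After overnight attachment, reporter cells received test compounds, DMSO or positive controls and were incubated 5 hr at 37 C. FRET substrate was then added for 1.5 hr at room temperature before dual-emission fluorescence reading.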

[3] = qHTS assay to identify small molecule agonists of the endoplasmic reticulum stress response signaling pathway (AID 1159516; active = well fitted activation curve with a large enough effect in the signal ratio in the repeat runs, not every such curve was filed as active; the % refers to the signal ratio; note: % is set by controls: 0 for no effect and ±100 for the full control effect)
Summary of the method: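 An ESRE-bla HeLa cell assay: compounds were pin-transferred from DMSO onto overnight-plated cells and left 5 hr at 37 C. Substrate was then loaded for 2 hr at room temperature before reading fluorescence at 460 nm and 530 nm.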

[4] = qHTS assay to identify small molecule agonists of the endoplasmic reticulum stress response signaling pathway - cell viability counter screen (AID 1159517; calls by dose curve;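 note: HeLa cells carrying an ER stress response element beta-lactamase reporter; series mostly up to about 61 µM; % is set by controls: 0 for no effect and ±100 for the full control effect; nearly all actives have a fitted effect of over 50% in size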)
Summary of the method: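 Luminescence readout: CellTiter-Glo, 30 min RT, same wells as the ESRE-bla reporter read. HeLa ESRE-bla, 1,500 cells/well, o/n 37 C; cpd 5 hr 37 C/5% CO2.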

[5] = qHTS assay to identify small molecule antagonists of the retinoid-related orphan receptor gamma (ROR-gamma) signaling pathway - cell viability counter screen (AID 1159520); note: % is set by controls: 0 for no effect and ±100 for the full control effect; nearly all actives have a fitted effect of over 50% in size
Summary of the method: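 Tet-on ROR gamma CHO cells (1,000/well) were plated 4 hr, given compounds in DMSO for 2 hr at 37 C, then induced with 1 uM final doxycycline for 16 hr. Viability was read as ATP by CellTiter-Glo luminescence after 30 min.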

[6] = target: Nuclear receptor ROR-gamma (Homo sapiens) (UniProt P51449); experiment: qHTS assay to identify small molecule antagonists of the retinoid-related orphan receptor gamma (ROR-gamma) signaling pathway (AID 1159521;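 note: CHO cells with doxycycline inducible ROR-gamma driving an RORE luciferase reporter; top concentration of the series differs between compounds; % is set by controls: 0 for no effect and ±100 for the full control effect; nearly all actives have a fitted effect of over 50% in size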)
Summary of the method: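 Tet-on ROR-gamma CHO cells with ROR response element-luciferase reporter; compounds added 2 hr before 1 uM doxycycline induction, then 16 hr at 37 C. Antagonism scored as decreased ONE-Glo luminescence.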

[7] = qHTS assay to identify small molecule agonists of the AP-1 signaling pathway - cell viability counter screen (AID 1159525; calls by dose curve; note: nearly all actives have a fitted effect of over 55% in size)
Summary of the method: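 ME-180 AP-1-bla, 2500 cells/well, Opti-MEM + 0.5% dialyzed FBS; overnight 37 °C; cpd 15-pt titration, 5 h 37 °C; CellTiter-Glo 30 min RT; luminescence read; normalised to TOAB and DMSO controls.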

[8] = qHTS assay to identify small molecule agonists of the AP-1 signaling pathway (AID 1159526; calls by dose curve; note: % is set by controls: 0 for no effect and ±100 for the full control effect)
[9] = qHTS assay to identify small molecule agonists of the RXR signaling pathway - cell viability counter screen (AID 1159529)
Summary of the method: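 RXR-alpha-UAS-bla HEK 293T cells in medium with 2% charcoal-stripped FBS were pre-incubated 5 hr, then compound-treated 16 hr at 37 C. Viability was read by CellTiter-Glo luminescence in the same wells as the beta-lactamase assay, with tetraoctyl ammonium bromide as positive control.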

[10] = qHTS assay to identify small molecule antagonists of the retinoid acid receptor (RAR) signaling pathway - cell viability counter screen (AID 1159551); note: % is set by controls: 0 for no effect and ±100 for the full control effect; nearly all actives have a fitted effect of over 35% in size
Summary of the method: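 Retinol-stimulated (1 uM final) C3RL4 cells, compound 6 h, 37 C; readout CellTiter-Glo luminescence (ATP) after 30 min RT incubation.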

[11] = qHTS assay to identify small molecule agonists of the retinoic acid receptor (RAR) signaling pathway (AID 1159553); note: % is set by controls: 0 for no effect and ±100 for the full control effect
Summary of the method: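 Reporter readout comes from luciferase under RARE control in C3RL4 cells; compound exposure lasts 6 hr at 37 C in 5% CO2, and luminescence is recorded following a 30 min room-temperature incubation with reagent.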

[12] = qHTS assay to identify small molecule antagonists of the retinoic acid receptor (RAR) signaling pathway (AID 1159552)
Summary of the method: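 Retinol signaling pathway inhibitors screened in C3RL4 RARE-luciferase reporter cells seeded overnight at 37 C, then compounds added with 1 uM (final) retinol as pathway substrate. After 6 hr at 37 C, luciferase luminescence read after 30 min at room temperature.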

[13] = target: Retinoic acid receptor RXR-alpha (Homo sapiens) (UniProt P19793); experiment: qHTS assay to identify small molecule agonists of the RXR signaling pathway (AID 1159527; calls by dose curve; note: % is set by controls: 0 for no effect and ±100 for the full control effect; nearly all actives have a fitted effect of over 35% in size)
Retinoic acid receptor RXR-alpha (Homo sapiens), sequence (P19793 whole entry, looked up): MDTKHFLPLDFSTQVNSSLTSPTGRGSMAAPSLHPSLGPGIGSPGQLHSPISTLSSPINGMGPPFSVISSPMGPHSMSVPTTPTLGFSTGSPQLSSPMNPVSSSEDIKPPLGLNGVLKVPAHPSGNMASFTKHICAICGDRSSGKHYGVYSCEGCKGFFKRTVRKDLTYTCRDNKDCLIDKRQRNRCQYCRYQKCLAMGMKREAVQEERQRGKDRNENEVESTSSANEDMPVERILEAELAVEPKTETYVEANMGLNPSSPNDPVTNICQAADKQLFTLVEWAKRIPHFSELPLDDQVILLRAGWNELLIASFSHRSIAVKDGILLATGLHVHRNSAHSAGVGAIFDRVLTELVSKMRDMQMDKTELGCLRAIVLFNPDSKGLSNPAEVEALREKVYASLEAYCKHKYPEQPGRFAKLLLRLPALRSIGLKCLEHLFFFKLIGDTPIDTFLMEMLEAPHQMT
Summary of the method: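 GeneBLAzer RXR-alpha-UAS-bla HEK 293T cells in 2% charcoal-stripped FBS medium were exposed to compounds for 16 hr at 37 C in agonist mode. Beta-lactamase reporter read as 460/530 nm FRET ratio after 2 hr substrate loading.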

CCc1ccc(C(=O)C(C)CN2CCCCC2)cc1 (centres undefined)
inactive: outcome [1] | outcome [2] | outcome [3] | outcome [4] | Potency [5] | Potency [6] | outcome [7] | Potency [8] | Potency [9] | outcome [10] | Potency [11]

C=CC(C)(O)CC/C=C(/C)CCC=C(C)C (centres undefined)
inactive: outcome [1] | outcome [2] | outcome [3] | outcome [4] | Potency [5] | Potency [6] | outcome [7] | Potency [8] | Potency [9] | outcome [10]

CCn1nc(Cc2ccccc2)cc1C1CCN(C[C@H]2C[C@H](N(C)[C@@H](C(=O)O)C(C)C)C[C@@H]2c2cccc(F)c2)CC1
inactive: outcome [2] | outcome [3] | outcome [4] | Potency [5] | Potency [6] | outcome [7] | Potency [8] | outcome [10] | outcome [12] | Potency [11]

CCCC(=O)OCc1ccccc1
inactive: outcome [1] | outcome [2] | outcome [3] | outcome [4] | Potency [5] | Potency [6] | outcome [7] | Potency [8] | Potency [9] | outcome [10] | Potency [11]

CC(CC(C#N)(c1ccccc1)C(C)C)N(C)C (centres undefined)
inactive: outcome [1] | outcome [2] | outcome [4] | Potency [5] | Potency [6] | outcome [13] | Potency [9] | outcome [10] | outcome [12] | Potency [11]

C[Si](C)(C)O[Si](C)(C)O[Si](C)(C)C
inactive: outcome [1] | outcome [2] | outcome [3] | outcome [4] | Potency [5] | outcome [7] | Potency [8] | Potency [9] | outcome [10]

CCOc1ccccc1O
inactive: outcome [1] | outcome [2] | outcome [3] | outcome [4] | Potency [5] | Potency [6] | outcome [7] | Potency [8] | Potency [9] | outcome [10] | outcome [12] | Potency [11]

O=C(O)c1ccc2cc(O)ccc2c1
inactive: outcome [1] | outcome [2] | outcome [3] | outcome [4] | Potency [5] | Potency [6] | outcome [7] | Potency [8] | Potency [9] | outcome [10] | outcome [12]

CCCCCCCCCCCCCCCCCCCl
inactive: viability change, negative = cytotoxic [1] -10.5% [at 6.95 µM] | activation [2] -0.691% [at 6.95 µM] | activation [3] -3.96% [at 6.95 µM] | activity change, negative = cytotoxicity [4] 2.96% [at 6.95 µM] | activity, negative = cytotoxicity [5] -1.61% [at 8.39 µM] | activity change, negative = inhibition [6] 0.775% [at 8.39 µM] | activation [8] -4.53% [at 6.97 µM] | activity change, negative = cytotoxicity [9] 3.39% [at 6.97 µM] | activity, negative = inhibition [12] -19.9% [at 8.39 µM] | activation [11] -0.984% [at 8.36 µM]

CCCCCCCCCCCC(=O)OCC
inactive: outcome [1] | outcome [2] | outcome [3] | outcome [4] | Potency [5] | Potency [6] | Potency [8] | Potency [9] | outcome [10] | Potency [11]

Reference: PubChem BioAssay (Tox21)
